This assay relates to VDR:RXRa (NR concentration 270 nM, RXRa partner concentration 90 nM). Kind of assay: PBM binding z-score (relative to random genomic background probes); higher = stronger binding; sequences stand for … in GC…GCGATTGACAGCGTAGAATGAAGG
The protocol:
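Protein-binding microarray (Agilent 4x180K custom design, double-stranded 60-nt probes: 5' GC cap, 34-nt variable region, 24-nt constant primer region; full probe sequence given). Purified or IVT nuclear receptor:RXRα heterodimers (3:1 NR:RXRα, mostly 270:90 nM) or homodimers were incubated for 1 h in PBS with 2% milk and no ligand, then detected with Alexa488 antibodies. Fluorescence from o1-orientation probes (~5 replicates averaged) was converted to z-scores against 500 random hg19 background probes. Variable regions are seed direct-repeat (DR0–DR5) sites, all their single-nucleotide variants and half-site ablations.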
Regarding GCTAGTTGGTCAGGAAAAGGTCACACACCGGTCG, the PBM binding z-score turned out to be 3.66. Turning to TCTATTAGTTGATTAGGGCAATCGAAACAGCGGA, the PBM binding z-score is 0.607. In the case of TAGCCTAGGTCATTGGGCCAGTGTAGTACGCATC it was 2.12; in that of CCTACTGGGCCAGCAGGTCATTGATATCAACGTT, 1.26. Take TCTCGGAAGACACGAAAGGTCAGAGCTCGACATC: the PBM binding z-score is 2.55. In turn, CAAACTCGGTCACGAAAGGTCAAAGTCGAATGAC showed a PBM binding z-score of 5.86. In the case of CGTCCAAGGTCATAGGAGGTGAGTGAAGACAGAT it was 4.7; in that of CCTATTAGTAGACCATAAGGGCAACCGAAGCTCG, 0.553; in that of ATCGAAAGGTCGAGGTGACTATAGAGAAAGGGAA, 2.55.

In turn, TCTTGTACATCAATAGAGGTTAAGAAAGTGCGCT yielded a PBM binding z-score of 2.07. In turn, CCTATTCGTTGACCATAAGGGCAACCGAAGCTCG came in with a PBM binding z-score of 0.983.

The sequence ATGTGTAGGTTAAGGGTCATTCAGGTTGGTTCGC displayed a PBM binding z-score of 5.79. The value for CTCCCAAGGTGAACAAGGTCGTTGATTACTATTC was 6.09; that for CCTAGCAGGCCAATATGGGTCACTCAAGGCTTGA was 0.862. In turn, AGAGTGAGGTTATACGTAGATCAGGGAAGAAAGT yielded a PBM binding z-score of 1.6.

For the sequence CCTACTGGGCCTAAAAGGTCATTGATGCCGATAA, the PBM binding z-score stood at 4.38. In the case of ACTAGCAGGCCAAGGGTCACTGAAGATTAGTCCG it was 2.81; in that of GCTATTAGTTGAAAGAGCAACCGAATGATTCTCG, -0.419. CGTCAAAGTTCAAGGGAACGTAACAGAAAGCAGC gave a PBM binding z-score of 3.12. Regarding TCTTGTAGATCAGCAGCTTAAGAAAGCTGGCCAA, the PBM binding z-score is -0.232. The value for TTACCAAGGTGAAAGGTCCTTGATGCACGCCTTG was 0.75; that for ATCTCTAGCTAAAAGTTCAGTGAATCCCGAGGAT was 0.955; that for ATATGTAGGTTAGATGGGGTCATTCAGACTAGGC was 6.54.

In the case of CTCGAAAGGTCGGTTGAGTTGAGTATACGGATAA, the PBM binding z-score turned out to be 3.45.

Take ATATGTAGGTTAGCTGGGGTGATTCAGACTAGGC: the PBM binding z-score amounted to 1.01. In the case of ATCGAAAGTTCGACGAGGTGAGTATACACCGTTT it was 2.81.

ATCTCTAGGTAAAGATAGTTCAGTGTATGCAAAT displayed a PBM binding z-score of 0.93. In the case of CGTCCAAGGTCATAGGAGGTCAGTGGAGACAGAT it was 6.87. In the case of AGAATGAGGTTATAGGTAGATCAGGGAAGAAAGT, the PBM binding z-score stood at 1.44.

CCTTACGGGTCACGAGGGTATAGCACGACGAGCG returned a PBM binding z-score of 5.04. Regarding CCTGCTAGGTAAATGGTCAGCTAAAGCAGCTCGC, the PBM binding z-score was -0.541. CGAACTAGGTCAGAACACGACAGTGAAGGATGAT showed a PBM binding z-score of 0.217. In the case of CGAACTAGGTCCAGGACAGTGAATCTCCGCACGC it was -0.573. As to CAAACTGGGTCAAGGTCAAAGTCGGTTTGTGCCA, the PBM binding z-score is 5.18. The value for CTAGAAAGGTCGGTTGAGGTGAGTATACGGATAA was 2.4; that for CGAACGAGGGCATGAGTTGATAACAAATGCCGAT was 1.04; that for CGTCCATGGTCAAAGGTCAGTGAAGAGATGACGG was 3.39.

CCGAGTAGGTTAGGGGGCATTCAGGCAACGGTGA: the PBM binding z-score came to 2.93.

Turning to GATACAGGGACAAGGCCAGAGTACGCGTATTGAT, the PBM binding z-score is -0.523. For CCTGCTAGCTCAATGGTCAGCTAAAGCAGCTCGC, the PBM binding z-score was -0.686.

The values above are taken from the supplement of paper PMC6555819.
